Each structure is given as a SMILES string. More than one record can exist for a structure, and the calls need not agree. Calls of active or inactive are those of the source. The calls were made as follows: active = hit-call score of the fitted dose curve at least 0.9, where 1 is the maximum; inactive = score below 0.9.

Read-out in this assay: Plasminogen activator inhibitor-1 (PAI1), SERPINE1 (gene 5054)
Description: BSK_MyoF_PAI1: BioMAP Diversity Plus: MyoF Assay for Plasminogen activator inhibitor-1 (PAI1) Biomarker Activity (AID 2284256). Particulars: primary human lung fibroblasts. On the procedure:
BSK_MyoF is a cell-based, multiplexed-readout assay that uses lung fibroblasts, […], with measurements taken at 24 hours after chemical dosing in a microplate: 96-well plate.BSK_MyoF_PAI1 is an assay component measured in the BSK_MyoF assay. It measures PAI-1 antibody related to regulation of gene expression using ELISA technology.Data from the assay component BSK_MyoF_PAI1 was analyzed at the endpoint, BSK_MyoF_PAI1, in the positive analysis fitting direction relative to DMSO as the negative control and baseline of activity. Using a type of binding reporter, gain or loss-of-signal activity can be used to understand protein changes. To generalize the intended target to other relatable targets, this assay endpoint is annotated to the 'cytokine' intended target family, where the subfamily is 'plasmogen activator inhibitor'.
The levels of cell surface (or secreted, indicated by the prefix "s") biomarker endpoints were measured by ELISA. Overt cytotoxicity to cells in confluent adherent cultures (all systems other than the BT system) was assessed by measuring total protein levels using sulforhodamine B (SRB) staining in parallel cultures at the time of biomarker measurements, indicated as SRB endpoints. For proliferation assays for adherent cell types, individual cell types are cultured at sub-confluence and relative cell numbers quantified by SRB staining at time points optimized for each system (48 h: 3C and CASM3C systems; 72 h: BT and HDF3CGF systems; 96 h: SAg system). SRB was performed by staining cells with 0.1% SRB after fixation with 10% TCA and reading wells at 560 nm.Viability and proliferation of PBMC (T cells) was quantified by Alamar Blue reduction for the SAg and BT systems. For PBMC viability (referred to as PBMC Cytotoxicity within the assay endpoint names), cells were plated (75,000/well in a 96-well plate) and then chemical samples added for 1 h before addition of activators, SEB and TSST-1 (20 ng/mL final concentration each). Cells were incubated for 90 h. Then, Alamar Blue (20 uL/well) (Invitrogen, Cat DAL1100) was added for 6 h, and the plates were read with a fluorescence microplate reader at 546/580 nm (excitation/emission). For PBMC proliferation, cells were plated and activated as above but incubated for only 16 h prior to addition of Alamar Blue. Plates were read after 6 h.
For `O=C(CCl)NCO`, the outcome was inactive. Same read-out and setting: the entry for `CCOC(=O)CCN(SN(C)C(=O)Oc1cccc2c1OC(C)(C)C2)C(C)C` is “inactive”. The same measure, in the same setting: in the case of `CC(C=O)Cc1ccc2c(c1)OCO2` (stereo not given) it was “inactive”; in that of `CCC(C)(C#N)N=NC(C)(C#N)CC` (stereo not given), “inactive”; in that of `CCCCN(CCCC)C(=S)[S-].CCCCN(CCCC)C(=S)[S-].[Ni+2]`, “inactive”. The same measure, in the same setting: in the case of `Cc1cc(Cl)ccc1OC(C)C(=O)O` (stereo not given) it was “inactive”. A word on the AC50: it is the concentration giving half of the maximal activity seen. `CC(C)(C)c1cc([N+](=O)[O-])cc(C(C)(C)C)c1O`: the AC50 is 0.016 µM (active).

`c1ccc2sc(SNC3CCCCC3)nc2c1`: the result was inactive.

Turning to `CCOP(=O)(OCC)SCCSCC`, the result was inactive. Same read-out and setting: the entry for `CCOP(=S)(OCC)OP(=S)(OCC)OCC` is “inactive”; for `O=[N+]([O-])c1cccc2ccccc12` it is “inactive”; for `CCOC(=O)C(SP(=S)(OC)OC)c1ccccc1` (stereo not given) it is “inactive”. In the case of `CC1(C)[C@H](C(=O)O[C@H](C#N)c2cccc(Oc3ccccc3)c2)[C@@H]1/C=C(\Cl)C(F)(F)F`, the outcome was inactive and the AC50 was 0.0141 µM (active). Consider `Nc1ccc(N)cc1`, for which the result was inactive. Still for that read-out and setting: the entry for `Cc1cc(C(C)(C)c2ccc(O)c(C)c2)ccc1O` is “inactive”; for `C[C@]12CC[C@@H](O)C[C@@H]1CC[C@@H]1[C@@H]2CC[C@]2(C)C(=O)CC[C@@H]12` it is “inactive”; for `CCOP(=S)(OCC)SCS(=O)(=O)C(C)(C)C` it is “inactive”. Still for that read-out and setting: the entry for `O=[N+]([O-])c1ccc(Nc2ccccc2)cc1` is “inactive”; for `Cc1c([N+](=O)[O-])c(C)c([N+](=O)[O-])c(C(C)(C)C)c1[N+](=O)[O-]` it is “inactive”; for `CCOC(=O)CC(=O)CCl` it is “inactive”. For `Cc1cccc(OP(=O)(Oc2cccc(C)c2)Oc2cccc(C)c2)c1`, the AC50 was 0.016 µM (active).

With `Nc1c(Oc2ccccc2)cc(O)c2c1C(=O)c1ccccc1C2=O`, the result was inactive. Same read-out and setting: in the case of `NC(=O)CCl` it was “inactive”. Same read-out and setting: the entry for `CCCCCCCCCCCCN(C)C` is “inactive”; for `CC(C)(COCC1CO1)COCC1CO1` (stereo not given) it is “inactive”.

For `O=c1oc2ccccc2c(O)c1C(CC(O)c1ccc(-c2ccc(Br)cc2)cc1)c1ccccc1` (stereo not given), the AC50 is 3.64 µM (active). On the same count and under the same terms, the figure for `C=CC(Cl)CCl` (stereo not given) is 0.806 µM (active).

For `O=C(O)COc1cc(Cl)c(Cl)cc1Cl`, the result was inactive.

As to `O=S(=O)(C(Cl)(Cl)Cl)C(Cl)(Cl)Cl`, the AC50 was 3.03 µM (active).

Regarding `Oc1cccc(-c2ccccc2)c1`, the outcome was inactive. Still for that read-out and setting: the entry for `O=S(=O)(c1ccc(Cl)cc1)c1cc(Cl)c(Cl)cc1Cl` is “inactive”. For `OC(Cc1ccccc1Cl)(Cn1[nH]cnc1=S)C1(Cl)CC1` (stereo not given), the AC50 was 34.5 µM (active). Take `c1ccc(-c2cccc(-c3ccccc3)c2)cc1`: the result was inactive. Regarding `N#CCCC(Br)(C#N)CBr` (stereo not given), the AC50 is 26.4 µM (active).

Consider `Cc1cc(Cl)ccc1N`, for which the result was inactive. The same measure, in the same setting: the entry for `OC(Cc1ccccc1Cl)(Cn1cncn1)C1(Cl)CC1` (stereo not given) is “inactive”; for `COCC(=O)N(c1c(C)cccc1C)[C@H](C)C(=O)OC` it is “inactive”. With `Cc1ccccc1OP(=O)(Oc1ccccc1C)Oc1ccccc1C`, the AC50 was 11.9 µM (active). For `Oc1c(Br)cc(Br)cc1Br`, the result was inactive.

For the origin of these results see PubChem BioAssay (EPA / NIEHS).
